Assay outcomes deposited in PubChem BioAssay by Broad Institute.
Shn3 3UTR inh – Schnurri-3 reporter inhibition in Clone20 osteoblasts; Clone20 osteoblast Shn3 3'UTR firefly luciferase, 24 h; inhibition, % at 12.5 µM; hit rate 0.52% among 360,000; AID 588674;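 active = mean inhibition of at least 75% with every replicate also reaching 75%; inconclusive = mean inhibition at least 75% but some replicate below; inactive = mean inhibition below 75%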;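 also: 0% = median of neutral control wells and 100% = pilot-screen positive control compound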
EBV LMP1 NFkB – Epstein-Barr LMP1 NF-kappaB reporter inhibition | hit rate 0.69% among 350,000 | LMP1-induced NF-kappaB luciferase reporter cells, luminescence | inhibition, % at 12.5 µM; in the data active = inhibition above about 41%; inconclusive = no clear call, values can overlap the other calls;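 also: 0% = neutral control wells and 100% = reference inhibitor control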
PAX8 inh HTS – lowers PAX8-driven luciferase in RMG-I cells. RMG-I TPO-luciferase reporter, SteadyGlo, 24 h. hit rate 1.2% among 360,000. inhibition, % at 12.6 µM. AID 652154;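 active = mean replicate inhibition at least 60% with every replicate also reaching 60%; inconclusive = only one of the two criteria is met; inactive = mean below 60% and not all replicates reaching 60%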;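 also: luciferase light reporting Pax8 driven TPO promoter activity; plate controls were median of neutral control wells for no effect and mitoxantrone controls for full effect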
EWS-Fli block – inhibitors of EWS/Fli oncoprotein transcriptional activity | inhibition, % at 12.6 µM | A673 NR0B1-luciferase reporter, viability-normalised | hit rate 0.67% among 350,000;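 active = mean inhibition of at least 50% after viability correction, with every replicate also passing that limit; inconclusive = mean reaches 50% but only one of two replicates passes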;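 also: firefly luciferase signal divided by Alamar Blue viability fluorescence both relative to DMSO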
MITF TRPM1 inh – reduces MITF-dependent TRPM1 promoter luciferase signal; SK-MEL-5 TRPM1 promoter luciferase, 24 h; inhibition, % at 12.5 µM; hit rate 0.83% among 330,000; AID 488899;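 active = mean inhibition across replicates of 60% or more, whatever share of single replicates reaches that level; inconclusive = some that reach 60%, reason not given; inactive = mean inhibition across replicates below 60%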
LGR2 antag – inhibitors of bursicon-induced Drosophila LGR2 receptor cAMP signaling. HEK293 LGR2, CRE-luciferase, bursicon-stimulated, 4 h. inhibition, % at 9.99 µM. hit rate 0.35% among 380,000. AID 720647;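 active = drop in luminescence signal, shown as inhibition above about 50% in the replicate tests, limit read from the data, passing the limit was not always enough; inconclusive = probably only some replicates passing the limit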;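 also: agonist challenge used bursicon conditioned medium at about half maximal strength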
The depositor's hits bear a star; ? = inconclusive; · = no result shown. Hits are enriched below; roughly 2.2% of the tested compounds scored in any of these assays.

SMILES	Shn3 3UTR inh	EBV LMP1 NFkB	PAX8 inh HTS	EWS-Fli block	MITF TRPM1 inh	LGR2 antag
COc1cccc(C(=O)Nc2ccc3c(c2)OC[C@@H](C)N(CCc2ccccc2)C[C@@H](C)[C@H](OC)CN(C)C3=O)c1	·	·	68*	-1	·	-4
O=C(C1CCCC1)N1CC(=O)N2[C@H](CO)[C@@H](c3ccc(-c4cccnc4)cc3)[C@H]2C1	·	·	·	3	·	-19
COc1ccc(S(=O)(=O)N(C)C[C@@H]2OCCCC[C@H](C)Oc3ccc(NS(=O)(=O)c4ccc(Cl)cc4)cc3C(=O)N([C@@H](C)CO)C[C@@H]2C)cc1	·	·	64*	-8	·	?
COc1ccccc1C#Cc1cnc2c(c1)C(=O)N([C@@H](C)CO)C[C@H](C)[C@@H](CN(C)C)O2	·	·	·	13	·	1
C[C@@H]1CCCCO[C@@H](CN(C)S(=O)(=O)c2ccc(Cl)cc2)[C@@H](C)CN([C@H](C)CO)C(=O)c2cc(NS(=O)(=O)c3ccc(Cl)cc3)ccc2O1	·	·	-32	-9	·	-6
CC[N+]1=C(C)C(C)(C)c2cc(C)ccc21	89*	5	96*	28	15	56*
C[C@H]1CN([C@@H](C)CO)C(=O)c2cccc(NC(=O)Nc3ccc(F)cc3)c2O[C@H]1CN(C)S(=O)(=O)c1ccc(Cl)cc1	·	·	67*	13	·	7
COc1cc(C(=O)N/N=C/c2sccc2C)cc(OC)c1OC	22	-2	81*	55*	50	9
COc1cc(/C=N/N=C(N)N)ccc1OCc1ccc(Cl)cc1	56	13	-17	44	89*	32
Cc1ccc(-c2nc(-c3ccccn3)no2)cc1Cl	70	68*	81*	·	83*	·
COc1ccc2c3c(n(C)c2c1)[C@H](CO)N(C(=O)C1CC1)CC31CCN(Cc2cccc(F)c2)CC1	·	·	70*	18	·	-5
COc1cc2nc(Nc3ccc(C)c(Cl)c3)nc(N)c2cc1OC	24	9	41	49	70*	31
C[C@H]1CCCCO[C@H](CN(C)Cc2ccc(Cl)c(Cl)c2)[C@@H](C)CN([C@@H](C)CO)C(=O)c2cc(NC(=O)Cc3ccccc3)ccc2O1	·	·	?	18	·	0
C[C@H](CO)N1C[C@H](C)[C@@H](CN(C)Cc2ccc(C(F)(F)F)cc2)OCCCC[C@H](C)Oc2ccc(NC(=O)Nc3ccc4c(c3)OCO4)cc2C1=O	·	·	60	18	·	26
CCc1ccc(-c2nc(CN3CCC(C(=O)NCCN(CC)c4ccccc4)CC3)c(C)o2)cc1	60	-64	?	·	67*	·
O=C(O)c1ccc(COc2ccccc2Cl)cc1	-4	-12	·	·	-22	-2
COc1ccc(S(=O)(=O)Nc2ccc3c(c2)CC(=O)N([C@@H](C)CO)C[C@H](C)[C@@H](CN(C)Cc2ccc(C(F)(F)F)cc2)O3)cc1	·	·	83*	4	·	13
CCCN1[C@@H]2c3ccc(/C=C/c4ccccc4)c(=O)n3C[C@@H]2[C@@H](CO)[C@@H]1C(=O)N1CCOCC1	·	·	69*	5	·	-1
N#C[C@@H]1[C@@H](c2ccc(-c3ccc(F)cc3)cc2)[C@@H](CO)N1S(=O)(=O)Cc1ccccc1	·	·	69*	-3	·	-2
O=C(CCCN1C(=O)/C(=C/c2cccc(Br)c2)SC1=S)Nc1cccnc1	-22	8	94*	-19	9	17
CCCC#Cc1cnc2c(c1)C(=O)N([C@@H](C)CO)C[C@@H](C)[C@@H](CN(C)C(=O)c1cccnc1)O2	·	·	·	6	·	-2
CC(C)(C)c1ccc(/C=N/Nc2cccc(C(=O)O)c2)cc1	22	72*	-21	47	61*	40
O=C(Nc1ccccc1)N[C@H]1CC[C@@H](CCn2cc(-c3ccccc3F)nn2)O[C@@H]1CO	·	·	·	-10	·	-6
COc1ccccc1N(C)S(=O)(=O)c1ccc(C(=O)NC(C)(C)C)cc1	-7	-11	·	·	7	·
C[C@@H]1CN([C@H](C)CO)C(=O)c2cc(NC(=O)Cn3cnnn3)ccc2O[C@@H]1CN(C)C(=O)Nc1ccccc1	·	·	·	-5	·	4
SMILES	Shn3 3UTR inh	EBV LMP1 NFkB	PAX8 inh HTS	EWS-Fli block	MITF TRPM1 inh	LGR2 antag
O=C1CC(Sc2ncccn2)C(=O)N1c1ccccc1 (configuration not stated)	-6	-2	2	·	7	·
COc1cc(NS(=O)(=O)c2ccc(C)cc2)c2ncccc2c1	95*	-6	·	·	74*	·
c1ccc(-c2cc(-c3ccccc3)on2)cc1	-60	-10	-141	-90	-76	-84
C[C@@H]1CN([C@@H](C)CO)S(=O)(=O)c2ccc(C#CC3CCCC3)cc2O[C@H]1CN(C)Cc1cccnc1	·	·	84*	21	·	25
N#C[C@H]1[C@@H](c2ccc(C#CCC3CCCC3)cc2)[C@@H](CO)N1C(=O)c1ccccn1	·	·	74*	23	·	12
CC(C)NC(=O)Nc1ccc2c(c1)C(=O)N([C@H](C)CO)C[C@@H](C)[C@H](CN(C)C(=O)Nc1ccc(C(F)(F)F)cc1)OCCCC[C@@H](C)O2	·	·	68*	24	·	0
O=C(C[C@H]1C=C[C@H](NC(=O)c2ccccc2)[C@@H](CO)O1)Nc1ccc(-c2ccccc2)cc1	·	·	0	-11	·	-9
COc1ccc(NC2=Nc3ccccc3N3C2=Nc2c(c(C)nn2-c2ccc(C)cc2)C3c2cccnc2)cc1 (configuration not stated)	-3	-31	·	·	4	·
CN(C)CC(=O)N[C@H]1CC[C@H](CC(=O)O)O[C@@H]1CO	·	·	·	-13	·	25
CCNC(=O)[C@H]1[C@H](CO)[C@H]2Cn3c(ccc(-c4ccncc4)c3=O)[C@H]2N1Cc1ccccc1	·	·	6	-4	·	1
COc1ccc([Si](C)(C)[C@@H]2[C@@H](CCO)O[C@]3(C(=O)N(C)c4ccccc43)[C@H]2C)cc1	·	·	81*	10	·	·
Cc1ccc(S(=O)(=O)NCC[C@H]2CC[C@H](NS(=O)(=O)c3ccccc3Cl)[C@H](CO)O2)cc1	·	·	9	2	·	-6
Cn1cnc(S(=O)(=O)N2C[C@H](O)COC[C@@H]3O[C@H](CC(=O)NCc4ccc(F)cc4)CC[C@H]32)c1	·	·	2	0	·	2
C[C@@H]1CCCCO[C@H](CN(C)C(=O)c2ccccc2)[C@H](C)CN([C@@H](C)CO)C(=O)c2cc(NC(=O)Nc3ccc(C(F)(F)F)cc3)ccc2O1	·	·	87*	10	·	0
C[C@H](CO)N1C[C@H](C)[C@H](CN(C)Cc2ccc(Oc3ccccc3)cc2)Oc2ccc(NC(=O)Nc3ccc(C(F)(F)F)cc3)cc2C1=O	·	·	·	56*	·	3
CCCN(C)C[C@@H]1Oc2ncc(-c3cccc(C(=O)N(C)C)c3)cc2C(=O)N([C@@H](C)CO)C[C@@H]1C	·	·	·	-8	·	4
CCOC(=O)c1c(NC(=O)C(=O)N/N=C/c2ccccc2O)sc2c1CCCCC2	94*	11	55	18	?	1
O=C(N[C@H]1CC[C@H](CC(=O)N2CCOCC2)O[C@@H]1CO)c1ccc2c(c1)OCO2	·	·	-2	6	·	22
O=C(C[C@H]1CC[C@H]2[C@@H](COC[C@@H](O)CN2Cc2ccc(Oc3ccccc3)cc2)O1)N1CCCCC1	·	·	100*	20	·	-18
COc1ccc(CN(C)C[C@@H]2Oc3ccc(NC(=O)Nc4ccc(F)cc4)cc3CC(=O)N([C@H](C)CO)C[C@@H]2C)cc1	·	·	12	-1	·	10
